Test systems include HCT-15 colon; HT29 colon; SNB-75 CNS; SNB-19 CNS; U251 CNS; PC-3 prostate; SK-MEL-5 melanoma; UACC-62 melanoma; LOX IMVI melanoma; SK-MEL-28 melanoma; SK-MEL-2 melanoma; EKVX NSCLC; SN12C renal; UO-31 renal; TK-10 renal; ACHN renal; CAKI-1 renal; CCRF-CEM leukemia; MOLT-4 leukemia; A498 renal.
Holding throughout (experiment): NCI-60 one-dose screen, 48 h (100 = growth as untreated, 0 = no growth, -100 = all killed)
Conditions in all cases: 10 µM unless noted

This is an account of results in PubChem BioAssay (NCI).

Structures are written as SMILES. Compounds without any hit were thinned out: in the full panel of roughly 83,000, 20% have a hit.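 Assay: single dose, 48 h. Readout: percent growth (0 = no net growth; negative = cell death). Active: <10.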 Values without a mark were called inactive. The source made the active and inactive calls.

Turning to `COC(CC(F)F)c1cn(S(=O)(=O)c2ccc(C)cc2)c2ccccc12` (configuration not stated), the growth with HCT-15 colon was 20%; with HT29 colon, 4.89% (active); in the test on SNB-75 CNS, 18.6%; in the test on SNB-19 CNS, 29.2%; in the test on U251 CNS, 19.6%; with PC-3 prostate it was 21.3%. The growth in the test on SK-MEL-5 melanoma is 34.1%; with UACC-62 melanoma, 32.1%; in the test with LOX IMVI melanoma, 40.7%; with SK-MEL-28 melanoma it was 44.7%; in the test with SK-MEL-2 melanoma, 41.3%; in the test on EKVX NSCLC it was 48.3%. Moreover, the growth was 43.3% in the test with SN12C renal; 33.8% in the test with UO-31 renal; 59.3% with TK-10 renal; 51% with ACHN renal; 37.4% in the test with CAKI-1 renal; 11.1% in the test on CCRF-CEM leukemia.

Consider `COC(=O)Nc1nc2ccc(S(=O)c3ccccc3)cc2[nH]1` (configuration not stated), for which the growth is 45.6% with HCT-15 colon; 16.9% with HT29 colon; 73.2% in the test with SNB-75 CNS; 74.9% in the test on SNB-19 CNS; 60.2% in the test on U251 CNS; 67.4% with PC-3 prostate. The growth in the test on SK-MEL-5 melanoma is 42.5%; in the test on UACC-62 melanoma, 52.4%; in the test with LOX IMVI melanoma, 64.8%; in the test with SK-MEL-28 melanoma, 72.8%; with SK-MEL-2 melanoma, 48.1%; in the test with EKVX NSCLC it was 80%. The growth in the test on SN12C renal was 82.2%; in the test with UO-31 renal it was 65%; with TK-10 renal, 92.9%; in the test on ACHN renal, 86.1%; in the test on CAKI-1 renal it was 63.2%; in the test on CCRF-CEM leukemia, 66.9%. For the same compound, the growth in the test with MOLT-4 leukemia was 70.5%.

`CC(C)(Sc1cc(C(C)(C)C)c(O)c(C(C)(C)C)c1)Sc1cc(C(C)(C)C)c(OC(=O)CCCC(=O)O)c(C(C)(C)C)c1`: the growth was 27.8% with HCT-15 colon; 40.8% in the test on HT29 colon; 112% with SNB-75 CNS; 57.1% in the test on SNB-19 CNS; 47.1% in the test with U251 CNS; 33.9% in the test with PC-3 prostate. The growth in the test on SK-MEL-5 melanoma is 54.1%; in the test on UACC-62 melanoma, 26.1%; in the test with LOX IMVI melanoma, 59%; in the test with SK-MEL-28 melanoma it was 70.6%; with SK-MEL-2 melanoma, 76%; in the test with EKVX NSCLC, 53.5%. For the same compound, the growth in the test with SN12C renal is 41.4%; in the test with UO-31 renal it was 38%; with TK-10 renal it was 74.2%; with ACHN renal it was 47%; in the test with CAKI-1 renal, 59%; in the test on CCRF-CEM leukemia, 43.5%. For the same compound, in the test on MOLT-4 leukemia, the growth is 36.9%.

As for `CCCCCCCCCCC(CN(CC)CC)C(O)c1ccccc1` (configuration not stated), the growth in the test on HCT-15 colon is 13.5%; in the test with HT29 colon it was -2.44% (active); in the test with SNB-75 CNS, 49.4%; with SNB-19 CNS, 51.5%; in the test on U251 CNS, 12.9%; in the test on PC-3 prostate, 25.9%. Further, the growth in the test with SK-MEL-5 melanoma is -93.8% (active); with UACC-62 melanoma it was -44.3% (active); in the test on LOX IMVI melanoma it was -82% (active); in the test with SK-MEL-28 melanoma, -61.6% (active); in the test with SK-MEL-2 melanoma it was 65.8%; in the test with EKVX NSCLC, 41.8%. The growth with SN12C renal is 57.1%; in the test with UO-31 renal, 24.4%; with TK-10 renal it was 45.3%; in the test on ACHN renal, 31.6%; in the test on CAKI-1 renal, 45.5%; in the test with CCRF-CEM leukemia, 4.36% (active). For the same compound, the growth in the test with MOLT-4 leukemia is -15.2% (active).

As for `COc1cc(OCc2cccc(Br)c2C)cc(OC)c1C=O`, the growth with HCT-15 colon is 80.6%; with HT29 colon, 75%; in the test with SNB-75 CNS, 90.2%; in the test with SNB-19 CNS it was 91.8%; in the test on U251 CNS, 87%; with PC-3 prostate, 79.6%. The growth with SK-MEL-5 melanoma is 91.9%; in the test with UACC-62 melanoma it was 36.5%; in the test on LOX IMVI melanoma, 90.1%; in the test with SK-MEL-28 melanoma it was 99.5%; in the test on SK-MEL-2 melanoma it was 88%; with EKVX NSCLC, 80.8%. The growth in the test on SN12C renal is 77.5%; with UO-31 renal, 71.8%; in the test on TK-10 renal, 45.4%; in the test on ACHN renal, 90.7%; in the test with CAKI-1 renal, 24.2%; with A498 renal, -88.7% (active). For the same compound, in the test on MOLT-4 leukemia, the growth was 80.2%.

With `N#CC1=C(N)Oc2c(sc3c(Br)cccc23)C1c1ccc(Cl)cc1` (configuration not stated), the growth is 8.47% (active) in the test on HCT-15 colon; -14.2% (active) with HT29 colon; 4.29% (active) in the test on SNB-75 CNS; 37% in the test on SNB-19 CNS; 7.28% (active) in the test on U251 CNS; 17.3% in the test on PC-3 prostate. Also, the growth is 17.3% in the test on SK-MEL-5 melanoma; 10.3% in the test on UACC-62 melanoma; 23.3% with LOX IMVI melanoma; 44.8% with SK-MEL-28 melanoma; -2.16% (active) in the test with SK-MEL-2 melanoma; 34.3% with EKVX NSCLC. The growth in the test on SN12C renal is 30%; with UO-31 renal, 34.2%; in the test with TK-10 renal, 37.8%; in the test on ACHN renal, 43.6%; with CAKI-1 renal, 39.3%; with A498 renal, 16.3%. Moreover, in the test with MOLT-4 leukemia, the growth is 3.26% (active).

Consider `Ic1ccc(OCCCCn2ccnc2)cc1`, for which the growth in the test with HCT-15 colon is 74.5%; in the test with HT29 colon it was 27.5%; with SNB-75 CNS, 64.5%; in the test on SNB-19 CNS, 65.2%; in the test with U251 CNS, 67.8%; in the test with PC-3 prostate it was 48.6%. In addition, the growth was 79.6% with SK-MEL-5 melanoma; 40.6% in the test with UACC-62 melanoma; 80.3% in the test on LOX IMVI melanoma; 55.9% in the test with SK-MEL-28 melanoma; 80.7% with SK-MEL-2 melanoma; 62.1% in the test on EKVX NSCLC. Also, the growth with SN12C renal is 76.6%; in the test with UO-31 renal, 63.8%; with TK-10 renal, 45.3%; in the test with ACHN renal, 59.4%; with CAKI-1 renal, 70%; in the test on A498 renal, 36.2%. The growth in the test with MOLT-4 leukemia was 82.2%.
